“And” between values parts separate entries of the source, which are not always exact repeats. Equal values may be shown once. Out of some 330,000 compounds screened, about 1,100 (0.33%) were called active. Cut-off read from the data, not from the text of the source: active = inhibition above about 85%; inactive = the rest. The entries come from a sample that favours actives as a whole. More than one record can exist for a structure, and the calls need not agree.
Assay: growth inhibition of S. aureus RN4220, primary screen, OD600 (AID 1259311);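 note: plate controls were untreated cells for no effect and reference antibiotic for full effect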
Conditions: OD600, 16 h, stronger effect = higher value

| SMILES | inhibition |
| --- | --- |
| COc1ccc(S(=O)(=O)Nc2ccc3c(c2)C(=O)N(C(C)CO)CC(C)C(CN(C)CC2CC2)O3)cc1 (centres undefined) | 1.05% (inactive) |
| COc1ccc(NC(=O)ON=Cc2ccc(Br)cc2)cc1 | 5.53% (inactive) |
| OCc1ccc(OCCCOc2cccc3cccnc23)cc1 | 4.11% (inactive) |
| COc1ccc2c(c1)OC(O)(C(F)(F)C(F)F)CC2=O (centres undefined) | 99.2% (active) |
| COCCNC(=O)C1CCCN1S(=O)(=O)c1cccc2cccnc12 (centres undefined) | 6.77% (inactive) |
| S=c1[nH]nc(-c2cccc(Cl)c2)n1N=Cc1ccc(-c2ccccc2Br)o1 | 10.7% (inactive) |
| O=C(Cc1ncc(C(F)(F)F)cc1Cl)Nc1cccc(Br)c1 | -2.16% (inactive) |
| Cc1ccc(OCC(=O)NN=Cc2cc([N+](=O)[O-])ccc2N2CCCCC2)cc1 | 15.8% (inactive) |
| COc1ccc(NC(=O)/C(Cl)=C(/Cl)S(=O)Cc2ccc(C)cc2)cn1 (centres undefined) | 93.4% (active) |
| Cc1c(O)ccc(C(Cc2ccc3ccccc3n2)=NN)c1O | 4.37% (inactive) |
| CCCCCCCCn1c2c(c(=N)c3c1CCC3)CCCC2 | 100% (active) |
| CC(NC(=O)c1nc[nH]c1C(=O)NC(C)c1ccccc1)C(=O)OCc1ccccc1 (centres undefined) | 6.68% (inactive) |
| Cc1cc(C(=O)NN=Cc2cc(Cl)cc([N+](=O)[O-])c2O)n[nH]1 | 7.38% (inactive) |
| CC(=O)c1cccc(NC(=O)C2COc3ccccc3O2)c1 (centres undefined) | 4.71% (inactive) |
| C[C@]12CCC(O)CC1CCC1C2CC[C@]2(C)C(O)CCC12 (some centres undefined) | 7.5% (inactive) |
| O=C(NN=Cc1ccsc1)c1cc(-c2cccs2)nc2ccccc12 | 2.77% (inactive) |
| COc1ccc(C(=O)Nc2cccc(/C=C(/CCC(=O)O)c3nc4ccccc4s3)c2)cc1 | 19.7% (inactive) |
| Cn1c(NN=Cc2ccccc2)nc2sc3c(c2c1=O)CCC3 | 6.77% (inactive) |
| O=C(Cc1ccccc1)NNC1CC(=O)N(c2ccc(Br)cc2)C1=O (centres undefined) | 4.24% (inactive) |
| CCCCC1CC1C(NC(=O)c1ccccc1)c1ccccc1C(F)(F)F (centres undefined) | 9.97% (inactive) |
| CCOC(=O)C1=C(c2ccc(OC)cc2)C(=O)c2ccccc2C1=O | 96.9% (active) |
| O=c1c2ccccc2nc(/C=C/c2ccco2)n1-c1ccccc1O | 95.7% (active) |
| O=C(O)C(c1ccccc1)N1C(=O)/C(=C\c2ccc(-c3cccc(Cl)c3)o2)SC1=S (centres undefined) | 95.5% (active) |

| SMILES | inhibition |
| --- | --- |
| CNC(=S)NN=C(C)c1ccc(C(C)(C)C)cc1 | 0.974% (inactive) |
| COc1ccc(C(=O)/C=C/c2cccnc2)c(OC)c1 | 2.36% (inactive) |
| NC(Cc1ccc(O)cc1)c1cn(C(CCC(=O)O)C(=O)N2CCNCC2)nn1 (centres undefined) | 3.88% (inactive) |
| CCN1CC2C3C(=O)N(Cc4ccccc4)C(=O)C3[C@](C)(C1=O)N2C(=O)c1ccc(C)cc1 (some centres undefined) | 3.51% (inactive) |
| CCOC(=O)NN=C(C)/C=C/c1ccco1 | -0.0294% (inactive) |
| Cc1ccccc1NC(=O)C(C)ON=Cc1cccc([N+](=O)[O-])c1 (centres undefined) | 4.13% (inactive) |
| COc1ccccc1NC(=O)c1ccc2nc(N3C(=O)CCC3=O)sc2c1 | 2.05% (inactive) |
| COc1ccc(C=NNc2ccc([N+](=O)[O-])cc2S(=O)(=O)N2CCN(C)CC2)cc1 | -2.66% (inactive) |
| O=C1CS/C(=N/N=Cc2ccncc2)N1 | 2.12% (inactive) |
| N#CC(=NNc1ccc(Cl)cc1)C(=N)N1CCCCC1 | -2.55% (inactive) |
| COc1ccc(/C=C/C(=O)c2cc(Br)ccc(=O)c2O)cc1 | 94.3% (active) |
| Cn1ccc(=Nc2ccc(NC(=O)c3ccc(N=c4ccn(C)c5ccc([N+](=O)[O-])cc45)cc3)cc2)cc1 | 95.4% (active) |
| COc1ccc(-c2csc3ncnc(N4CCN(S(=O)(=O)c5cccc(F)c5)CC4)c23)cc1 | 2.78% (inactive) |
| Oc1ccc(Br)cc1C=Nn1c(COc2ccccc2)n[nH]c1=S | 5.82% (inactive) |
| C=C[C@]1(C)CC(OC(=O)CSCCN(CC)CC)[C@]2(C)C(C)CC[C@]3(CCC(=O)C32)C(C)C1O (some centres undefined) | 101% (active) |
| CC(C)(C)C1C=C(C(=O)N2CCN(Cc3ccccc3)CC2)OC(OCc2ccc(CO)cc2)C1 (centres undefined) | 8.07% (inactive) and 4.07% (inactive) |
| O=C(NN=Cc1ccccc1)c1ccc(CN2C(=O)c3cccc4cccc2c34)cc1 | 0.745% (inactive) |
| CNC(=O)C(=NO)c1ccccc1 | 0.94% (inactive) |
| COC(=O)Cc1ccc(OCC(=O)NC2CCCC2)cc1 | 2.26% (inactive) |
| Cn1cc(Cl)c(C(=O)NNC(=S)Nc2cccc(Cl)c2)n1 | 4.73% (inactive) |
| O=C(Nc1ccc2ccccc2c1)/C(=C/c1cccc(Br)c1)NC(=O)c1ccco1 | 0.361% (inactive) |
| COc1ccc(C(=O)NN=Cc2ccc(OC(=O)c3cccc4ccccc34)c([N+](=O)[O-])c2)cc1 | 95.4% (active) |
| Cc1cccc(-n2c(C)cc(C=NO)c2C)c1 | -4.73% (inactive) |

| SMILES | inhibition |
| --- | --- |
| CC(NC(=O)c1nc[nH]c1C(=O)NCCCCCNC(=O)OC(C)(C)C)c1ccccc1 (centres undefined) | 8.53% (inactive) and 1.7% (inactive) |
| CC(C)(C)NC(=O)C=NO | 6.33% (inactive) |
| CC(C(O)c1ccccc1)N(C)C(=O)CCc1ccccc1 (centres undefined) | 0.814% (inactive) |
| Cc1cccc(OCC(=O)NC2CC(C)(C)NC(C)(C)C2)c1 | -1.7% (inactive) |
| O=C(NN=Cc1ccc(OC(F)F)cc1OC(F)F)c1ccc(Br)cc1 | 3.44% (inactive) |
| COc1cccc(-c2nnc(NC(=O)c3ccc(S(=O)(=O)N(CC(C)C)CC(C)C)cc3)o2)c1 | 99.9% (active) |
| O=C1C=C(c2ccc3ncccc3c2)CC(c2ccc(F)cc2)C1 (centres undefined) | -2.12% (inactive) |
| CCCCC1CC1C(NC(=O)c1ccco1)c1ccccc1C(F)(F)F (centres undefined) | 6.05% (inactive) |
| CCOCC(=O)Nc1ncc(S(=O)(=O)c2ccc([N+](=O)[O-])cc2)s1 | 90.6% (active) |
| S=C(Nc1ccccc1)Nc1ccc2ccccc2c1 | -8.9% (inactive) |
| NC(=O)N1CCCC1C(=O)Nc1ccc(Cl)c(Cl)c1 (centres undefined) | 0.288% (inactive) |
| O=C(NOCc1ccccc1)c1cccc([N+](=O)[O-])c1 | 4.41% (inactive) |
| CC(=NNC(=O)CNC(=O)C1COc2ccccc2O1)c1ccc([N+](=O)[O-])cc1 (centres undefined) | 2.91% (inactive) |
| O=C(NN=Cc1cccc(OCC(=O)N2CCCC2)c1)C(=O)Nc1ccccc1F | 5.07% (inactive) |
| CCOC(=O)C1(CCOc2ccccc2)CCN(Cc2cc(OC)cc(OC)c2)CC1 | 1.85% (inactive) |
| COc1ccc2c(c1)SC(C)CC2=O (centres undefined) | -12.2% (inactive) |
| CC(=O)Nc1cccc(C(C)=NNc2ccc(S(=O)(=O)Nc3ccccc3C(=O)O)cc2[N+](=O)[O-])c1 | -10.1% (inactive) |
| CCCn1c(=O)c(C(=O)Nc2cc(C)ccn2)c(O)c2ccccc21 | 8.88% (inactive) |
| Cc1cc(N=Nc2ccc3ccccc3c2)ccc1O | 99.9% (active) |
| O=C(/C=C/c1ccc([N+](=O)[O-])o1)NNC(=O)c1ccc(F)cc1 | 99.6% (active) |
| CCCn1c(=O)c(C(=O)NN=Cc2ccc(F)cc2)c(O)c2ccccc21 | 101% (active) |
| COC(=O)c1cc(OC)ccc1-c1ccc(OC)cc1 | -2.37% (inactive) |
| Cc1ccc(OCC(=O)NCCCNC(=O)c2ccco2)cc1C | -1.59% (inactive) |

| SMILES | inhibition |
| --- | --- |
| CN(C)C=Nc1sc2c(c1C#N)CC(C)(C)NC2(C)C | 2.77% (inactive) |
| O=C(CN1CCSCC1)NN=Cc1ccc(F)cc1F | 6.36% (inactive) |
| C#Cc1ccc(C2C=C(C(=O)N3CCOCC3)OC(OCC)C2CCCO)cc1 (centres undefined) | 2.8% (inactive) and 5.16% (inactive) |
| CCN(CC)c1ccc(C(=O)c2cnc(N=CN(C)C)s2)cc1 | 8.12% (inactive) |
| OCCC1CC(O)C(O)[C@@]2(CCCc3ccccc3O2)O1 (some centres undefined) | -1.69% (inactive) and 51.2% (inactive) and 98.7% (active) |
| COc1ccc(CCN2C(=O)CSC2=NNC(=O)c2cccs2)cc1OC | 2.01% (inactive) |
| COc1cccc(C=NNc2ncnc3c2ncn3Cc2ccccc2)c1O | 9.44% (inactive) |
| CCCCN1C(=S)NCC1Cc1ccc(O)cc1 (centres undefined) | 4.99% (inactive) |
| CCCCCN1CC(O)=C(c2ccccc2)C1=N | 7.74% (inactive) |
| O=C(CSc1nc2ccccc2c(=O)n1-c1ccccc1F)N1CCOCC1 | -0.567% (inactive) |
| Nc1nonc1C(=O)NN=Cc1ccc([N+](=O)[O-])o1 | 21.6% (inactive) |
| O=C(CN1C(=O)C(=Cc2ccc(C(F)(F)F)cc2)Sc2ccccc21)NCc1ccco1 | 2.46% (inactive) |
| CC1(C)SC2C(NC(=O)COc3ccccc3)C(=O)N2C1C(=O)O (centres undefined) | 99.8% (active) |
| COc1c(O)ccc(C=NNC(=O)c2ccc3c(c2)OCCO3)c1[N+](=O)[O-] | 0.97% (inactive) |
| COc1cc(NS(=O)(=O)c2ccc(NC(=O)c3ccc([N+](=O)[O-])cc3)cc2)ncn1 | 2.54% (inactive) |
| Cc1cccc(NC(=O)c2ccc([N+](=O)[O-])o2)c1 | 35.2% (inactive) |
| S=c1[nH]nc(C2CCCCC2)n1N=C/C=C/c1ccccc1 | 3.47% (inactive) |
| OCCC1CC(O)C(O)[C@]2(Cc3ccccc3O2)O1 (some centres undefined) | 1.1% (inactive) and -0.123% (inactive) and 7.32% (inactive) |
| CCCCCn1c(=O)c(C(=O)NCc2ccccc2)c(O)c2ccccc21 | -1.56% (inactive) |
| CC(=O)NN=C(C)CC(=O)Nc1ccc2c(c1)OCCO2 | 1.21% (inactive) |

From PubChem BioAssay AID1259311 (ICCB-Longwood Screening Facility, Harvard Medical School, 2017)
